# Tested on: Plasmodium falciparum
# Assay: GSK_TCMDC: Inhibition of Plasmodium falciparum 3D7 in whole red blood cells, using parasite LDH activity as an index of growth. Test compounds present at 2uM
# Assay type: functional
row,Structure (SMILES),Inhibition
1,Cc1[nH]c(C)c(-c2ccc(OCc3ccc(F)cc3)nc2)c(=O)c1Br,97%
2,CC(C)C[C@@H](CNC[C@H](CC(C)C)NC(=O)OC(C)(C)C)NC(=O)OC(C)(C)C,88%
3,O=C(Nc1ccc(Cn2nc(Cl)c(N3CCCNCC3)cc2=O)cc1)Nc1ccc(-c2ccccc2)cc1.O=C(O)C(F)(F)F,87%
4,Cc1nn(-c2ccccc2)c2c1C(c1ccc(C(C)C)cc1)N1C(=N2)N(Cc2ccccc2)c2ccccc21 (stereo not given),95%
5,COc1ccc2nccc([C@@H](O)CN3CCC(NC(=O)c4[nH]c5ccccc5c4-c4ccccc4)CC3)c2c1,96%
6,O=C(O)C(F)(F)F.c1cc(-c2ccc(CNCCc3ccncc3)cc2)cc(-c2nc3ccccc3[nH]2)c1,100%
7,Nc1nccc2ccc(-c3cccc(OCc4ccccc4)c3)cc12.O=C(O)C(F)(F)F,100%
8,Cc1cccc2nc(-c3cccc(-c4cccc(CNCc5cnn(-c6ccccc6)n5)c4)c3)[nH]c12.O=C(O)C(F)(F)F,99%
9,CC(C)(C)c1ccc(N2C(N)=NC(N)=NC2(C)C)cc1.Cl,93%
10,O=C(Nc1ccc(Cl)cc1)Nc1cccc(CCNCc2ccccc2)c1.O=C(O)C(F)(F)F,100%
11,C[C@@H](CC1CCCCC1)OC(=O)N(C)[C@@H]1CCN(C#N)C1,95%
12,N=C(N)NN=Cc1c[nH]c2ccc(-c3ccccc3)cc12.O=C(O)/C=C\C(=O)O,84%
13,O=C(Nc1cccc(CN2CCN(Cc3ccc(O)cc3)CC2)c1)c1ccc(Cl)c(Cl)c1.O=C(O)C(F)(F)F,100%
14,Cc1cccc(CNc2nc(C)cc(N[C@@H](Cc3ccccc3)C(=O)NC3CCCC3)n2)c1.O=C(O)C(F)(F)F,100%

# Tested on: Plasmodium falciparum
# Assay: GSK_TCMDC: Inhibition of Plasmodium falciparum Dd2 in whole red blood cells, using parasite LDH activity as an index of growth. Test compounds present at 2uM
# Assay type: functional
row,Structure (SMILES),Inhibition
1,COCCN1CCC(N(Cc2ccc(-c3ccc(C(F)(F)F)cc3)cc2)C(=O)Cn2c(CCc3cccc(F)c3F)cc(=O)c3c2CCC3)CC1.O=C(O)C(O)C(O)C(=O)O,48%
2,CC1(C)NC(N)=NC(=N)N1OCc1cc(Cl)c(Cl)cc1CON1C(=N)N=C(N)NC1(C)C,100%
3,CCc1c(CCNCCCC(C)CCNCCc2ccc(OC)c(OC)c2CC)ccc(OC)c1OC.Cl (stereo not given),27%
4,O=[N+]([O-])c1ccc(C(O)P(=O)(c2ccccc2)c2ccccc2)cc1 (stereo not given),1%
5,O=C(Nc1cccc(CN2CCCN(CCc3ccccc3)CC2)c1)c1ccc(Cl)c(Cl)c1.O=C(O)C(F)(F)F,15%
6,CCN(CC)CCN(Cc1ccc(-c2ccc(C(F)(F)F)cc2)cc1)C(=O)Cn1c(CCc2cccc(F)c2F)nc(=O)c2ccc(C(F)(F)F)cc21.O=C(O)C(O)C(O)C(=O)O,55%
7,CCC(C)CN1CCN(c2ccc(NC(=O)c3cccs3)cc2)CC1C.O=C(O)C(F)(F)F (stereo not given),94%
8,Cc1c(Br)cc2nc(-c3ccc(C(=O)NC4CCN(Cc5ccccc5)CC4)cc3)[nH]c2c1C,98%
9,Cc1noc(C)c1-c1ccc2c(Nc3cccc4c3-c3ccccc3C4=O)c(C(=O)NCc3ccccc3I)cnc2c1,99%
10,O=C(NCCNc1nc(NCCNC(=O)Nc2ccccc2)c2ccc(=O)n(-c3c(F)cccc3F)c2n1)Nc1ccccc1,87%
11,O=C(CN1CCN(C(C(=O)Nc2cc(C(F)(F)F)ccc2Cl)c2ccccc2)CC1)NC1CC1 (stereo not given),93%
12,CCC(c1ccccc1)c1nn2c(-c3cccs3)nnc2s1 (stereo not given),95%
13,COc1ccc(CN2CCC(CNCC(c3ccccc3)c3ccccc3)CC2)cc1.O=C(O)C(F)(F)F,95%
14,COc1ccc(-c2cnc(NCc3ccccc3)nc2)cc1CNC1CCN(C)CC1.O=C(O)C(F)(F)F,64%
15,COc1ccc(O)c(Cc2cnc3nc(N)nc(N)c3c2C)c1.O=C(O)C(F)(F)F,74%
16,Cc1nc(-c2nc(N3CCC(C(N)=O)CC3)ncc2-c2ccsc2)sc1C,33%
17,COc1ccc2nc3ccccc3c(NCCN3CCN(C)CC3)c2c1,10%
18,COc1cc2c(cc1C(F)(F)F)N(C(=O)Nc1cc(F)c(F)c(-c3cccnc3)c1)CC2,15%
19,O=C(O)C(F)(F)F.O=S(=O)(NCCN1CCCC1)c1ccc(-c2ccc(CNC3Cc4ccccc4C3)cc2)cc1F,75%
20,O=C(COc1ccc(C(=O)c2ccccc2)cc1)Nc1nccs1,18%
21,O=C(NC1CCN(Cc2ccc(O)cc2)CC1)c1ccc(Cl)c(Cl)c1.O=C(O)C(F)(F)F,3%

# From ChEMBL document CHEMBL1157539, “Thousands of chemical starting points for antimalarial lead identification” (Nature, 2010)
